Measured values reported in PubChem BioAssay (NCI).
Compounds without any hit were thinned out: in the full panel of roughly 83,000, 20% have a hit.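 For each line, cells grew in 96-well plates with the test compound present at a single concentration for 48 hours.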 Active and inactive are the calls of the source. Rule for the calls: active = growth percent below 10; inactive = the rest.

The molecules below were run on SN12C renal (assay: NCI-60 one-dose screen, 48 h (100 = growth as untreated, 0 = no growth, -100 = all killed)). Settings: 10 µM unless noted.

SMILES	growth
Cn1cc(C(=O)NCCC(=N)N)cc1NC(=O)CN=C(N)N	95.6% (inactive)
Nc1cccc2c(=S)c3ccccc3[nH]c12	90.6% (inactive)
CCN1CCN(c2nc3ccccc3c3c(=O)c4cc(F)ccc4sc23)CC1	80.7% (inactive)
Cc1ccc(N(CSc2ccc(Cl)cc2)CSc2ccc(Cl)cc2)cc1	30.3% (inactive)
O=C1C(Cl)=C(NCCCN2CCOCC2)C(=O)c2ccccc21	82.8% (inactive)
O=[N+]([O-])c1ccc(O)c2ncccc12	35.9% (inactive)
O=C(Nc1ccccc1)Oc1cccc2cccnc12	94.9% (inactive)
Cc1ccc(C)c2c1sc1nc3nc4sc5ccccc5n4c(=N)c3c(=O)n12	105% (inactive)
O=C(c1ccccc1)C(Br)C(Br)c1cccc([N+](=O)[O-])c1 (centres undefined)	67.1% (inactive)
COc1cc(/C=C2\C(=O)Nc3ccccc32)cc(OC)c1O	77% (inactive)
O=c1ccc2ccccc2o1	109% (inactive)
Cc1nc(-c2ccccc2)cc2c(O)c(C(=O)N/N=C/Cc3ccccc3)[nH]c(=O)c12	104% (inactive)
CN1CCc2cccc3c2C1Cc1ccc(O)c(O)c1-3 (centres undefined)	88.4% (inactive)
COc1cccc(C2C3=C(COC3=O)N(CCO)c3cc4c(cc32)CCC4)c1 (centres undefined)	19.5% (inactive)
COc1cc(CNCCCN2C(=O)c3ccc4c5c(ccc(c35)C2=O)C(=O)N(CCCNCc2cc(OC)c(OC)c(OC)c2)C4=O)cc(OC)c1OC	-98.9% (active)
O=C1C=CC(=O)N1CCCCCCCCCCN1C(=O)C=CC1=O	94.8% (inactive)
CCCCC/C=C\C/C=C/CCCCCCCCNC(=O)Nc1ccc([N+](=O)[O-])cc1	83.2% (inactive)
Clc1ccc(C2=NN(c3ccccc3)[C@H](c3cn(-c4ccccc4)nc3-c3ccccc3)C2)cc1	103% (inactive)
OB(O)c1ccccc1	112% (inactive)
COc1cccc2c(=O)c3c(sc12)c(NCCN(C)C)nc1ccccc13	34.9% (inactive)
O=C(N/N=C/c1ccc(F)cc1)c1[nH]c2ccc(I)cc2c1-c1ccccc1	32.6% (inactive)
COc1ccc(-c2nc3sc(C)cn3c2/C=C/C(=O)c2cc(OC)c(OC)c(OC)c2)cc1	59.5% (inactive)

The molecules below were run on UO-31 renal in the same assay as above. Settings: 10 µM unless noted.

SMILES	growth
COc1ccc(Sc2ccc3[nH]c(=O)nc(N)c3c2)cc1	99.2% (inactive)
CCN1C(=O)C2(Nc3ccccc3S2)c2cc(C)ccc21 (centres undefined)	79.3% (inactive)
CCOC(=O)c1cn2c3c(cc(F)cc3c1=O)C(CC)c1ccccc1C2 (centres undefined)	-57.3% (active)
Cc1nn(CC(=O)O)c2c1C(=O)CC(C)(C)C2	74% (inactive)
O=C1/C(=C/c2ccc(Oc3ccccc3)cc2)N=C(c2ccccc2)N1CCc1cccs1	67.6% (inactive)
COc1cccc(C2C3=C(COC3=O)N(CCO)c3cc4c(cc32)OCO4)c1 (centres undefined)	57.7% (inactive)
COc1ccc2c(c1)c(=O)oc1c(C)c(OCC(C)=O)ccc12	98.3% (inactive)
CC1=C(C/C=C(\C)CCC[C@H](C)CCC[C@H](C)CCCC(C)C)C(=O)c2ccccc2C1=O	71.7% (inactive)
O=S(=O)(OCCO)c1ccccc1	90.4% (inactive)
COc1ccc(-c2nc3sccn3c2/C=C/C(=O)c2cc(OC)c(OC)c(OC)c2)cc1OC	14% (inactive)
Cc1nc(NN)c([N+](=O)[O-])c(NN)n1	94.5% (inactive)
COc1cc(/C=C2\C(=O)N(c3c(Cl)cccc3Cl)c3ccccc32)cc(OC)c1O	31.7% (inactive)
COc1cc(C2C3=C(COC3=O)N(CCO)c3cc4c(cc32)OCO4)cc(OC)c1O (centres undefined)	57.9% (inactive)
COc1ccccc1CNCCCCCCCCCCCCN1C(=O)c2ccc3c4c(ccc(c24)C1=O)C(=O)N(CCCCCCCCCCCCNCc1ccccc1OC)C3=O	109% (inactive)
CCCCCCCCCCCCCCCC[N+]1(C)CCOCC1	59.6% (inactive)
Cn1cc(C(=O)NCCC(=N)N)cc1NC(=O)CN=C(N)N	84% (inactive)
Nc1cccc2c(=S)c3ccccc3[nH]c12	56.4% (inactive)
CCN1CCN(c2nc3ccccc3c3c(=O)c4cc(F)ccc4sc23)CC1	44% (inactive)
Cc1ccc(N(CSc2ccc(Cl)cc2)CSc2ccc(Cl)cc2)cc1	22.1% (inactive)

SMILES	growth
O=C1C(Cl)=C(NCCCN2CCOCC2)C(=O)c2ccccc21	61% (inactive)
O=[N+]([O-])c1ccc(O)c2ncccc12	60.3% (inactive)
O=C(Nc1ccccc1)Oc1cccc2cccnc12	68.1% (inactive)
Cc1ccc(C)c2c1sc1nc3nc4sc5ccccc5n4c(=N)c3c(=O)n12	78.1% (inactive)
O=C(c1ccccc1)C(Br)C(Br)c1cccc([N+](=O)[O-])c1 (centres undefined)	-74.8% (active)
COc1cc(/C=C2\C(=O)Nc3ccccc32)cc(OC)c1O	60% (inactive)
O=c1ccc2ccccc2o1	89.9% (inactive)
Cc1nc(-c2ccccc2)cc2c(O)c(C(=O)N/N=C/Cc3ccccc3)[nH]c(=O)c12	95.1% (inactive)
CN1CCc2cccc3c2C1Cc1ccc(O)c(O)c1-3 (centres undefined)	64.2% (inactive)
COc1cccc(C2C3=C(COC3=O)N(CCO)c3cc4c(cc32)CCC4)c1 (centres undefined)	42.3% (inactive)
COc1cc(CNCCCN2C(=O)c3ccc4c5c(ccc(c35)C2=O)C(=O)N(CCCNCc2cc(OC)c(OC)c(OC)c2)C4=O)cc(OC)c1OC	4.39% (active)
O=C1C=CC(=O)N1CCCCCCCCCCN1C(=O)C=CC1=O	48.2% (inactive)
CCCCC/C=C\C/C=C/CCCCCCCCNC(=O)Nc1ccc([N+](=O)[O-])cc1	60.5% (inactive)
Clc1ccc(C2=NN(c3ccccc3)[C@H](c3cn(-c4ccccc4)nc3-c3ccccc3)C2)cc1	94.8% (inactive)
OB(O)c1ccccc1	91.3% (inactive)
COc1cccc2c(=O)c3c(sc12)c(NCCN(C)C)nc1ccccc13	12.2% (inactive)
O=C(N/N=C/c1ccc(F)cc1)c1[nH]c2ccc(I)cc2c1-c1ccccc1	46% (inactive)
COc1ccc(-c2nc3sc(C)cn3c2/C=C/C(=O)c2cc(OC)c(OC)c(OC)c2)cc1	31.6% (inactive)
